Results published in PubChem BioAssay.
A number with no mark means an inactive call. The source made the active and inactive calls. Cut-off read from the data, not from the text of the source, unless noted: active = inhibition above about 44%; inactive = the rest.

These compounds were tested against Nuclear receptor subfamily 5 group A member 2 (Homo sapiens) (UniProt O00482) (assay: NR5A2 activity suppression in reporter cells – cell-based, luminescence, confirmation (AID 651613; in the data active = inhibition above about 42%;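 note: HEK293T cells co-transfected with LRH-1 and StAR promoter luciferase reporter; 0% = vehicle wells and 100% = parental cells lacking receptor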)). Settings: cell-based LRH-1 luciferase reporter, inverse agonism; at 3.6 µM; active compounds read high.
Sequence of Nuclear receptor subfamily 5 group A member 2 (Homo sapiens) (O00482 whole entry, looked up): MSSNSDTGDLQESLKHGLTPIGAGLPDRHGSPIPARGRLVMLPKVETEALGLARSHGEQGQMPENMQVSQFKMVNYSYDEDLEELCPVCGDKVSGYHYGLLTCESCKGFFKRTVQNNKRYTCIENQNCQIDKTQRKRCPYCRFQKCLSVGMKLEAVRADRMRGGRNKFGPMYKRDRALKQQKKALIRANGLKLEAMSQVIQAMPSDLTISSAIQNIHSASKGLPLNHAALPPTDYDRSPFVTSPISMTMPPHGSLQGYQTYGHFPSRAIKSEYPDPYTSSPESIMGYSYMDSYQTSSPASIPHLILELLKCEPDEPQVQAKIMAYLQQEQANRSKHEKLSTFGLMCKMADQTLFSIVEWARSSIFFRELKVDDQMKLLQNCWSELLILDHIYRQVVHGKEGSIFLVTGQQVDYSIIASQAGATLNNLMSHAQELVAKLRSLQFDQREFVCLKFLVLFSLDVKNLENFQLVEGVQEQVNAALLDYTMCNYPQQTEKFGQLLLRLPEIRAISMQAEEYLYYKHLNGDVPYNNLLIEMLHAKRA

Compound | inhibition
O=C(c1ccccc1)c1ccc2nc(N3CCN(C(=O)c4ccco4)CC3)c3nncn3c2c1 | 43% (active)
Clc1ccc2c(c1)-c1ccccc1C1=NCCN12 | 90.7% (active)
COc1cc(N)c2ncccc2c1Cl | 17.4%
COc1ccc(OC)c(/C=N/N=C2\SCC(=O)N2Cc2ccco2)c1 | 57.4% (active)
Cc1cccc(C(=O)N[C@H](C(=O)Nc2ncc(C)s2)C(C)C)c1 | 58.7% (active)
Cc1cc(C)c(C(N)=O)c(Nc2cccc3ccccc23)n1 | 2%
Cc1cc2oc(=O)cc(C)c2cc1NC(=O)CCl | 58.9% (active)
O=C(Nc1c(Cl)ccc2nsnc12)c1ccc([N+](=O)[O-])o1 | 65.1% (active)
COc1ccc(NC(=O)COc2cccc3c2CCN(C)C3=O)c(OC)c1 | 65.9% (active)
CC[n+]1ccc(/C=C/c2ccc(N(C)C)cc2)c2ccccc21 | 110% (active)
O=C(Nc1cccc(NC(=O)c2ccc([N+](=O)[O-])o2)c1)c1ccco1 | 69% (active)
O=C(CN1CCN(S(=O)(=O)c2cc(Cl)ccc2Cl)CC1)Nc1ccc2c(c1)OCCO2 | 59.6% (active)
CC(=O)Nc1cc(-c2ccc(F)cc2)cn2c(-c3ccc(S(C)(=O)=O)cc3)cnc12 | 51.4% (active)
CC(C)NC(=O)N1Cc2cc(C(=O)NC3CCCC3)nc(-c3cccc(-c4cccnc4)c3)c2[C@@H]1CCO | 45.1% (active)
CC[C@@H](C(=O)[C@@H](C)[C@@H](O)[C@H](C)[C@@H]1O[C@@H]([C@@H](CC)C(=O)O)CC[C@@H]1C)[C@H]1O[C@]2(C=C[C@@H](O)[C@]3(CC[C@@](C)([C@H]4CC[C@](O)(CC)[C@H](C)O4)O3)O2)[C@H](C)C[C@@H]1C | 103% (active)
CCCc1cc(=O)oc2cc(OCC(=O)NCCc3ccc(S(N)(=O)=O)cc3)ccc12 | 50.9% (active)
Cc1onc(-c2ccccc2Cl)c1C(=O)O/N=C(\N)c1ccc([N+](=O)[O-])o1 | 66.3% (active)
Cc1c(NC(=S)NC(=O)c2ccc(Cl)cc2)c(=O)n(-c2ccccc2)n1C | 51.5% (active)

Compound | inhibition
COc1ccccc1NC(=O)c1ccc(NC(=O)COC(=O)C(C)C)cc1 | 62.7% (active)
O=C(c1ccccc1)N(NC(=O)C(O)(c1ccccc1)c1ccccc1)c1cccc(F)c1 | 61.5% (active)
O=C(Cn1nnc2ccccc2c1=O)Nc1ccc2c(c1)CCC2 | 20.8%
O=C(Nc1ccc(Cc2ccncc2)cc1)c1ccc([N+](=O)[O-])o1 | 55.5% (active)
COc1cccc(C2c3cc4c(cc3OC(N3CCCC3)C2C)OCO4)c1O (stereo not given) | 64% (active)
O=C(COC(=O)c1ccccn1)Nc1cccnc1Cl | 40.5%
Cc1cc([N+](=O)[O-])ccc1NC(=O)CSc1nnc(C)n1C | 60.6% (active)
NS(=O)(=O)c1ccc(O)c(NC(=O)c2ccc([N+](=O)[O-])o2)c1 | 67.2% (active)
Cc1ccc(S(=O)(=O)N2CCc3ccccc3CC2)cc1 | 66.3% (active)
O=[N+]([O-])c1ccc(COc2cccc(CNc3ccc(Br)cc3)c2)cc1 | 48.8% (active)
O=C(NCCCc1ccccc1)c1cc([N+](=O)[O-])ccc1Cl | 71% (active)
Cc1ccc[n+](CC(=O)Nc2ccc(Cl)c([N+](=O)[O-])c2)c1 | 47% (active)
Cc1ccc(NC(=O)CSc2nnc(CCCCCNC(=O)OC(C)(C)C)o2)c(C)c1 | 47.9% (active)
CC(=O)N1CCN(c2ccc(NCc3ccc(C)cc3)cc2)CC1 | 34.2%
CC1(C)Cc2ccccc2-c2nnnn21 | 14.1%
Cc1ccc(Cl)cc1NC(=O)COC(=O)CC(C)(C)C | 62.4% (active)
O=C(Nc1cccc2ccccc12)c1ccc([N+](=O)[O-])o1 | 68.5% (active)

The compounds below were run against Steroidogenic factor 1 (Homo sapiens) (UniProt Q13285) (assay: inverse agonism at SF1 nuclear receptor – cell-based, luminescence, high throughput, counter-screen for LRH-1 inverse agonist project (AID 651614;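 note: cells cotransfected with StAR promoter reporter and SF1 expression vector; 0% = vehicle on cells with receptor and 100% = vehicle on cells lacking receptor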)). Settings: cell-based SF1 luciferase reporter, at 3.6 µM, active compounds read high.
Sequence of Steroidogenic factor 1 (Homo sapiens) (Q13285 whole entry, looked up): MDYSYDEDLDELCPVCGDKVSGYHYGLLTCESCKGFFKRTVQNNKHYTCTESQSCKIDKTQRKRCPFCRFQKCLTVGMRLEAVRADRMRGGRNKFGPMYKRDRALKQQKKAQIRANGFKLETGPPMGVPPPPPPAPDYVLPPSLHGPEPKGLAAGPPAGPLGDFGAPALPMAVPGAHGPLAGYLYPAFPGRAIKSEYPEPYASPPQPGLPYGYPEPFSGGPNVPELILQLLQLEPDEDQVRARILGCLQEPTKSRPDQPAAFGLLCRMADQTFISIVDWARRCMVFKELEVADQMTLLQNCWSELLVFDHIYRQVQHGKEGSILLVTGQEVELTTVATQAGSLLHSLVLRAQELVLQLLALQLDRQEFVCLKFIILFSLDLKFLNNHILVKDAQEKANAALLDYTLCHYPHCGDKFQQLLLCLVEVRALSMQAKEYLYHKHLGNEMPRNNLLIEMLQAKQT

Compound | inhibition
O=C(c1ccccc1)c1ccc2nc(N3CCN(C(=O)c4ccco4)CC3)c3nncn3c2c1 | 44.3% (active)
Clc1ccc2c(c1)-c1ccccc1C1=NCCN12 | 70.4% (active)
COc1cc(N)c2ncccc2c1Cl | 11.9%
COc1ccc(OC)c(/C=N/N=C2\SCC(=O)N2Cc2ccco2)c1 | 45.7% (active)
Cc1cccc(C(=O)N[C@H](C(=O)Nc2ncc(C)s2)C(C)C)c1 | 39.8%
Cc1cc(C)c(C(N)=O)c(Nc2cccc3ccccc23)n1 | 22.7%
Cc1cc2oc(=O)cc(C)c2cc1NC(=O)CCl | 57.7% (active)
O=C(Nc1c(Cl)ccc2nsnc12)c1ccc([N+](=O)[O-])o1 | 64.9% (active)
COc1ccc(NC(=O)COc2cccc3c2CCN(C)C3=O)c(OC)c1 | 61.6% (active)
CC[n+]1ccc(/C=C/c2ccc(N(C)C)cc2)c2ccccc21 | 94.1% (active)
O=C(Nc1cccc(NC(=O)c2ccc([N+](=O)[O-])o2)c1)c1ccco1 | 70.5% (active)
O=C(CN1CCN(S(=O)(=O)c2cc(Cl)ccc2Cl)CC1)Nc1ccc2c(c1)OCCO2 | 59.1% (active)
CC(=O)Nc1cc(-c2ccc(F)cc2)cn2c(-c3ccc(S(C)(=O)=O)cc3)cnc12 | 48.7% (active)
CC(C)NC(=O)N1Cc2cc(C(=O)NC3CCCC3)nc(-c3cccc(-c4cccnc4)c3)c2[C@@H]1CCO | 42.1%
CC[C@@H](C(=O)[C@@H](C)[C@@H](O)[C@H](C)[C@@H]1O[C@@H]([C@@H](CC)C(=O)O)CC[C@@H]1C)[C@H]1O[C@]2(C=C[C@@H](O)[C@]3(CC[C@@](C)([C@H]4CC[C@](O)(CC)[C@H](C)O4)O3)O2)[C@H](C)C[C@@H]1C | 92.7% (active)
CCCc1cc(=O)oc2cc(OCC(=O)NCCc3ccc(S(N)(=O)=O)cc3)ccc12 | 51.1% (active)
Cc1onc(-c2ccccc2Cl)c1C(=O)O/N=C(\N)c1ccc([N+](=O)[O-])o1 | 62.5% (active)
Cc1c(NC(=S)NC(=O)c2ccc(Cl)cc2)c(=O)n(-c2ccccc2)n1C | 33.4%

Compound | inhibition
COc1ccccc1NC(=O)c1ccc(NC(=O)COC(=O)C(C)C)cc1 | 55.7% (active)
O=C(c1ccccc1)N(NC(=O)C(O)(c1ccccc1)c1ccccc1)c1cccc(F)c1 | 53% (active)
O=C(Cn1nnc2ccccc2c1=O)Nc1ccc2c(c1)CCC2 | 25.6%
O=C(Nc1ccc(Cc2ccncc2)cc1)c1ccc([N+](=O)[O-])o1 | 63.6% (active)
COc1cccc(C2c3cc4c(cc3OC(N3CCCC3)C2C)OCO4)c1O (stereo not given) | 73.2% (active)
O=C(COC(=O)c1ccccn1)Nc1cccnc1Cl | 39.4%
Cc1cc([N+](=O)[O-])ccc1NC(=O)CSc1nnc(C)n1C | 47.1% (active)
NS(=O)(=O)c1ccc(O)c(NC(=O)c2ccc([N+](=O)[O-])o2)c1 | 61.2% (active)
Cc1ccc(S(=O)(=O)N2CCc3ccccc3CC2)cc1 | 56.7% (active)
O=[N+]([O-])c1ccc(COc2cccc(CNc3ccc(Br)cc3)c2)cc1 | 37.4%
O=C(NCCCc1ccccc1)c1cc([N+](=O)[O-])ccc1Cl | 67.5% (active)
Cc1ccc[n+](CC(=O)Nc2ccc(Cl)c([N+](=O)[O-])c2)c1 | 39.2%
Cc1ccc(NC(=O)CSc2nnc(CCCCCNC(=O)OC(C)(C)C)o2)c(C)c1 | 42.7%
CC(=O)N1CCN(c2ccc(NCc3ccc(C)cc3)cc2)CC1 | 33.7%
CC1(C)Cc2ccccc2-c2nnnn21 | 2.39%
Cc1ccc(Cl)cc1NC(=O)COC(=O)CC(C)(C)C | 60.2% (active)
O=C(Nc1cccc2ccccc12)c1ccc([N+](=O)[O-])o1 | 70.8% (active)
